An excerpt weighted towards active compounds, which were near 1.3% of everything screened.
PTHR1 agonist – qHTS for PTHR1 Agonists: Primary Screen; Parathyroid hormone/parathyroid hormone-related peptide receptor (Homo sapiens), Q03431; HEK293 GP2 PTHR1 cells, GloSensor cAMP luminescence, 1 h; Potency, µM (doses to about 115 µM), usual class: activators; 410,000 tested, 0.075% active; further: nearly all actives have a fitted effect of over 55% in size
Target sequence (Q03431 whole entry, looked up): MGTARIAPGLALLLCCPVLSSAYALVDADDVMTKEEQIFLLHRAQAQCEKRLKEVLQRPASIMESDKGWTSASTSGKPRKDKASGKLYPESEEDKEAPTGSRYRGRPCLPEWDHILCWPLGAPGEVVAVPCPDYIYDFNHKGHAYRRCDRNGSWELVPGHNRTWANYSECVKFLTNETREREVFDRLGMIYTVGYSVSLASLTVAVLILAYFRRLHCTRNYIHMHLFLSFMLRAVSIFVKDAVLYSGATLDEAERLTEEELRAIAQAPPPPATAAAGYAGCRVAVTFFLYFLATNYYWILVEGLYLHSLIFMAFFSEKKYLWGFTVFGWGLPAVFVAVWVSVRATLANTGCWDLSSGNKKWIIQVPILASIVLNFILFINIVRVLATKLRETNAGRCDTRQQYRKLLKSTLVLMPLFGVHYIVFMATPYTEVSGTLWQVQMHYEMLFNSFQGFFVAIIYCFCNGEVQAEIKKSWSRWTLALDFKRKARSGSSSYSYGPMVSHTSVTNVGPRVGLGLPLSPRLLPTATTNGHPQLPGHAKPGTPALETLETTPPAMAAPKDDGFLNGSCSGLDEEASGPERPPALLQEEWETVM
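HEK-293-derived GP2 cells expressing PTHR1 and a GloSensor cAMP reporter, 3,000/well, plated overnight, given luciferin plus IBMX (each 0.5 mM as added) for 1 h at 37 °C, then compound for 1 h at 37 °C. Luminescence was read after 15 min at room temperature.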
TCR activator – Activators of T cell receptors: qHTS campaign | primary human leukocytes, anti-CD3, IL-2 HTRF, 48 h | Potency, µM (highest dose often 9.22 µM), most hits filed as activators | 330,000 tested, under 10 active
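Compounds are tested in HTS on primary human leukocytes co-incubated with a-CD3 beads for 48 hr. IL-2 output is measured by time-resolved FRET.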
IL-2 act – qHTS of IL-2 Activators; IL-2 activation reporter assay, cell-based qHTS; stimulated with anti-CD3/CD4/CD28 beads; in transgenic mouse T cells; activation, % (series mostly up to about 46 µM); 360,000 tested, 0.065% active; in the data active means activation above about 50%; inconclusive means mostly about 30% to 49%
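First, unstimulated transgenic mouse T cells were exposed to compound for 60 min. Next, anti-CD3/anti-CD4-coated beads with anti-CD28 were added. Finally, after 18 h at 37 degrees C, EGFP and DsRed were imaged.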
BRCA1 expr up – qHTS Assay to Identify Small Molecule Activators of BRCA1 Expression; MCF7-BRCA1-FFLuc reporter, luminescence, 48 h; response scale: scaled: vehicle 0%, 10 µM genistein 100%; Potency, µM (doses to about 46.1 µM), actives largely listed as activators; 380,000 tested, 1.1% active; further: nearly all actives have a fitted effect of over 80% in size
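Activators of BRCA1 expression were detected as increased firefly luciferase luminescence in engineered MCF7 cells after 48 h compound incubation. Signals were scaled to genistein 10 microM as full activation.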
Chronic BCR inh – qHTS Assay to Find Inhibitors of Chronic Active B-Cell Receptor Signaling; Potency, µM (highest dose often 46.1 µM), most hits filed as inhibitors; AID 493014, 2011; ABC-DLBCL IkBa-CBG/CBR reporter, luminescence ratio, 4 h; 340,000 tested, 0.05% active; active means well fitted inhibition curve with a large enough effect in the signal ratio, with a control signal flat, not every such curve was filed as active; inconclusive means small, poorly fitted or top-dose-only effect, or effect the other way, or a change in a side signal; the % refers to the signal ratio
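TMD8 human ABC-DLBCL cells with doxycycline-inducible IκBα–green luciferase fusion and unfused red luciferase, in 0.5% FBS medium; compounds up to 46 uM, 4 h at 37C. Green/red luminescence ratio, filter-overlap corrected, fitted to concentration-response curves.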
Mito fusion act – qHTS Assay for Small Molecule Inhibitors of Mitochondrial Division or Activators of Mitochondrial Fusion; 320,000 tested, 0.23% active; Potency, µM (highest dose often 46.1 µM), usual class: activators; S. cerevisiae fusion-defective mutant growth rescue, CellTiterGlo 48 h; further: nearly all actives have a fitted effect of over 45% in size
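S. cerevisiae fusion-defective temperature-sensitive mutants (e.g. fzo1-1, mgm1-5) grown 48 h at 37C in YPEG (ethanol/glycerol non-fermentable) medium with 23 nl compound per well; growth rescue read as CellTiterGlo luminescence.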
Of the large screens only hits and unclear results are named; the others gave an inactive call. Unless noted, the call rests on the fitted dose curve; in most records, active means well fitted curve in the direction sought with a large enough effect; inconclusive means small, poorly fitted or top-dose-only effect, or another doubt; inactive means no such curve, though single readings can be large; an effect the other way counts as inactive or inconclusive.

CCN1/C(=C\C=C(C(C)=O)C(C)=O)Sc2ccccc21	none
CCOc1ccc(/C=C2\CCC(C3CCCC3)C2=O)cc1 (stereo not drawn)	BRCA1 expr up 4µM
O=C(Nc1cccc(-c2cnc3ccccc3n2)c1)c1ccccc1	none
CC(C)=C(NC(=O)c1ccccc1)C(=O)Nc1ccc(C(=O)O)cc1	none
O=C(NCc1ccc2c(c1)OCO2)c1cc([N+](=O)[O-])ccc1N1CCCCC1	Chronic BCR inh 23µM
CCc1nc(SCC(=O)Nc2ccc(N(C)C)cc2)c2ccccc2n1	none
COc1ccc(CC(=O)c2ccc(OC3OC(CO)C(O)C(O)C3O)cc2O)cc1 (stereo not drawn)	BRCA1 expr up 11µM, Chronic BCR inh inconclusive
Cc1cc(C(=O)NCCC2=CCCCC2)no1	BRCA1 expr up 10µM, Chronic BCR inh inconclusive
S=C(Nc1ccc(Br)cc1)NC1CCCCC1	BRCA1 expr up 10µM, Mito fusion act inconclusive
COc1ccc(Nc2ncnc3ccccc23)c(OC)c1	Chronic BCR inh inconclusive
CC(=O)Nc1ccccc1C	none
Cc1nc2cc3ccccc3cc2c(=O)[nH]1	BRCA1 expr up 11µM, Chronic BCR inh inconclusive
COc1ccc(NC(=O)CN2CCCCC2)c([N+](=O)[O-])c1	BRCA1 expr up 10µM
CN(C)/C=C/C(=O)c1ccc(-c2ccc(Cl)cc2Cl)o1	BRCA1 expr up 11µM, Chronic BCR inh inconclusive
CCCCN(C)CCNC(=O)c1cc2cc3ccc(OC)cc3nc2o1	none
CC(C)(C)C(c1nc2ccccc2[nH]1)n1c(-c2cc(Cl)cc(Cl)c2)nc2ccccc21 (stereo not drawn)	none (no result: TCR activator, BRCA1 expr up, Chronic BCR inh, Mito fusion act)
CCN(CC)c1ccc2cc(C(=O)NNC(=O)c3ccc(S(=O)(=O)N4CCCCC4)cc3)c(=O)oc2c1	IL-2 act 59
Nc1nc(SCc2ccccc2)c2ncn(C3CCCCC3)c2n1	none (no result: Chronic BCR inh, Mito fusion act)
Clc1cccc(-c2nc3ccc(Cl)cn3c2Cc2ccsc2)c1	BRCA1 expr up 12.6µM (no result: TCR activator, Chronic BCR inh, Mito fusion act)
Cc1nc(Nc2ccccc2C(F)(F)F)sc1C(=O)N(C)C	BRCA1 expr up 10µM, Chronic BCR inh inconclusive
CCC[C@@H]1Cc2ccccc2N1C(C)=O	none
Cc1ccc(NC(=O)c2ccc(NCc3ccc(F)cc3)nc2)cc1	none
O=C(NCC1CC1)c1cccc2c(-c3ccc(F)c(F)c3)coc12	BRCA1 expr up 3.5µM (no result: TCR activator, Chronic BCR inh, Mito fusion act)
CC(=O)Oc1ccc(-c2cc3ccc(OC(C)=O)cc3oc2=O)cc1	BRCA1 expr up 5.6µM (no result: Chronic BCR inh, Mito fusion act)
CC1CCCCN1C(=O)c1cnn2c1NC(=C1CC1)C=C2C(F)F (stereo not drawn)	none (no result: PTHR1 agonist, TCR activator, IL-2 act, Chronic BCR inh, Mito fusion act)
CC(=O)Oc1ccc2c(=O)c(-c3ccccc3)coc2c1	BRCA1 expr up 7.9µM, Chronic BCR inh inconclusive
OC(CBr)C[n+]1cc(Br)cc2ccccc21 (stereo not drawn)	none (no result: PTHR1 agonist, TCR activator, IL-2 act, Chronic BCR inh, Mito fusion act)
Cc1c(C(=O)c2ccccc2)oc2ccc3ccccc3c12	BRCA1 expr up 10µM
COc1cc(/C=N/N(c2ccccc2)c2ccccc2)ccc1O	Chronic BCR inh inconclusive (no result: TCR activator)
COc1ccccc1NC(=O)Nc1ccc2c(c1)CCC2	BRCA1 expr up 2.8µM, Chronic BCR inh inconclusive
O=C(NCc1cccs1)Nc1ccc2c(c1)OCO2	BRCA1 expr up 10µM, Chronic BCR inh inconclusive
COc1ccc2ccccc2c1C(=O)/C=C\c1ccoc1	Mito fusion act 10µM
O=C(/C=C/c1ccoc1)c1ccccc1O	none
COc1ccc2oc(C(=O)NC(C)(C)C)c(C)c2c1	BRCA1 expr up 7.1µM
COC(=O)c1ccc(N2CCOCC2)c(NC(=O)c2cccnc2)c1	none
O=C(NCC1CCCO1)c1ccc(COc2ccccc2)cc1 (stereo not drawn)	BRCA1 expr up 11µM
